The entries come from a sample that favours hits as a whole.
Dicer processing – inhibitors of Dicer pre-microRNA processing, primary screen, biochemical, cat-ELCCA, chemiluminescence; Endoribonuclease Dicer (Homo sapiens), Q9UPY3; cat-ELCCA pre-miR-21 Dicer processing; stronger effect = higher value; z-score at 25 µM; 47,000 tested, 6% active; AID 1347074, 2019; in the data active = z-score above about 3, passing the limit was not always enough;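 also: plate controls were vehicle for no effect and no enzyme for full effect; higher signal means more uncleaved substrate so more Dicer inhibition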
Target sequence (Q9UPY3 whole entry, looked up): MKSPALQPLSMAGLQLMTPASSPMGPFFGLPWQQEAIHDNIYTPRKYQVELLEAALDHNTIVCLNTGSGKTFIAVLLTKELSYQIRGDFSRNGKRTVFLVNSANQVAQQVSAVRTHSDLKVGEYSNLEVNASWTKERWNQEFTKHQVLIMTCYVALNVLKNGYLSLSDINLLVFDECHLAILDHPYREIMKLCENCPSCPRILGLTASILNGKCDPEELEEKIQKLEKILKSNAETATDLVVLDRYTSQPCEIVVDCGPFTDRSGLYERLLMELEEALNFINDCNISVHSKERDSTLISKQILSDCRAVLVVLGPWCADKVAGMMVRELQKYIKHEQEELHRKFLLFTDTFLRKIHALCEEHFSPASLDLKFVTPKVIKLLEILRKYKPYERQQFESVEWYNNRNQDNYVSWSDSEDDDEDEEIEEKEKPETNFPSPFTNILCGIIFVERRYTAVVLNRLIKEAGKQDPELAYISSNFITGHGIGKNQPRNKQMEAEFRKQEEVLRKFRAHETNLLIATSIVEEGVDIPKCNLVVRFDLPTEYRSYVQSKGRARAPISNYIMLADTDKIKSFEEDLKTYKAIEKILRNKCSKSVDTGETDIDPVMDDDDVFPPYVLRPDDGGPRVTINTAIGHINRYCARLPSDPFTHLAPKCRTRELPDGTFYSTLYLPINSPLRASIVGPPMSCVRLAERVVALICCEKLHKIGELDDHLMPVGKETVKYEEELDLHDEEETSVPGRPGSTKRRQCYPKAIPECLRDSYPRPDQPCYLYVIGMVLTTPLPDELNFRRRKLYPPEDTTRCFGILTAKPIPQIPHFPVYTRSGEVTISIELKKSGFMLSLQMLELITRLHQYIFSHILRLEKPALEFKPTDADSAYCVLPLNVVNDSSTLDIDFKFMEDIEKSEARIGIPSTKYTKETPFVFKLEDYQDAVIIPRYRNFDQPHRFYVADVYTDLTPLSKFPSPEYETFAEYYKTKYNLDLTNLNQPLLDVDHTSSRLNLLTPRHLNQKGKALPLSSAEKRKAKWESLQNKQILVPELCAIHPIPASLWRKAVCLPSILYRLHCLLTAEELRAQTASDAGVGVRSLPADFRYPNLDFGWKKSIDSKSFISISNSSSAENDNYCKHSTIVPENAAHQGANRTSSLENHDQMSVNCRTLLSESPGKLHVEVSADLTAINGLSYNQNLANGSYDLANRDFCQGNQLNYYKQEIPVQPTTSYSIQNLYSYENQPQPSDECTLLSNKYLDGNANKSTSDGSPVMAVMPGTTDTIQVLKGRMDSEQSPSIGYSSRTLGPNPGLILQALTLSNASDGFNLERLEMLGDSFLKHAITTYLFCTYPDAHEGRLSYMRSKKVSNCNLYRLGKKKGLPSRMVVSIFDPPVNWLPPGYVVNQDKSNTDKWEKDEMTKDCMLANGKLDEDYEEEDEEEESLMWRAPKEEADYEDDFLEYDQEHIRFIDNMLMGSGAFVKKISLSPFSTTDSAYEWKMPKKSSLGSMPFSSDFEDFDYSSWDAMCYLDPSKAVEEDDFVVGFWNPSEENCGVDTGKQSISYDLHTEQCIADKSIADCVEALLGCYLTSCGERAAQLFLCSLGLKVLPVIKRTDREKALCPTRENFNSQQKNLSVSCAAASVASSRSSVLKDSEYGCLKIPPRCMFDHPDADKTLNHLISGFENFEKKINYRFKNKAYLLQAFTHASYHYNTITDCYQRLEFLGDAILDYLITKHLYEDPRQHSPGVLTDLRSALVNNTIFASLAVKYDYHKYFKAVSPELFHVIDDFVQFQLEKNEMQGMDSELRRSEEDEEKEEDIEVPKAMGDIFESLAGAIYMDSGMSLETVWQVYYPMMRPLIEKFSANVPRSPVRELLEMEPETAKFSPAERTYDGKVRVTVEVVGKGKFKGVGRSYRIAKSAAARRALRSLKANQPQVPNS
The depositor's hits bear a star.

SMILES	Dicer processing
COc1ccc(C2c3c(oc4ccccc4c3=O)C(=O)N2c2nnc(C(C)C)s2)cc1OC (configuration not stated)	0.08
CCc1ccc2[nH]c3sc(C)nc3c2c1	-1.4
Cc1cc(O)c(C(C)C)cc1NS(=O)(=O)c1ccccc1	4.2*
Cc1noc(/C=C/c2ccc(N3CCCC3)cc2)c1[N+](=O)[O-]	3.3*
C#CC(C)(C)NS(=O)(=O)c1ccc(Oc2c(Cl)cccc2[N+](=O)[O-])cc1	-0.69
Cn1ccnc1C(O)c1ccccc1 (configuration not stated)	1.3
CC1CC(C)(C)N(C(=O)CN2C(=O)CCC2=O)c2ccccc21 (configuration not stated)	1.8
COc1ccc(C2=NN(S(C)(=O)=O)C(c3cn(-c4ccccc4)nc3-c3ccccc3)C2)cc1 (configuration not stated)	-0.79
O=c1oc2ccccc2n1Cc1cccc(Cl)c1	0.02
O=C(Nc1ccc2ccccc2n1)c1ccco1	-0.75
CC1CCN(S(=O)(=O)c2ccc3[nH]c(=O)[nH]c3c2)CC1	0.37
Cc1nn(C)c(C)c1S(=O)(=O)NC1CCCCNC1=O (configuration not stated)	-3.4
CCCc1c(C)c(C#N)c2nc3ccccc3n2c1NCc1cccnc1	-1.6
O=C1OC(N2CCN(C(c3ccccc3)c3ccccc3)CC2)c2ccccc21 (configuration not stated)	1.2
CC1c2ccsc2CCN1S(=O)(=O)c1cc(C(F)(F)F)cc(C(F)(F)F)c1 (configuration not stated)	0.66
C=C(C)CSc1nnc2[nH]c(=O)cc(N)n12	2.9
COc1ccc(C2Oc3ccccc3C3=C2C(c2ccccc2)n2ncnc2N3)cc1 (configuration not stated)	-0.3
CCOC(=O)c1cnn(-c2ccc(NS(=O)(=O)c3cc(C(F)(F)F)cc(C(F)(F)F)c3)cc2)c1C(F)(F)F	1.7
FC(F)(F)c1ccccc1N=C1CCCc2ccccc21	0.08
Cc1cc(NC(=O)CSc2nnc3c4ccccc4n(C)c3n2)no1	2.5
O=C1CC(CS(=O)(=O)c2ccc(C(F)(F)F)cn2)=NN1c1cccc(C(F)(F)F)c1	0.98
CN(C)/C=C/C(=O)c1cc(Cl)ccc1Cl	-0.56
CCCOc1ccc(C2c3c(oc4ccccc4c3=O)C(=O)N2c2ccc(C)cn2)cc1 (configuration not stated)	2.5
Cc1cc(O)ccc1Nc1nc(-c2ccccn2)cs1	5.4*
Cc1cc2nc(-c3cc4cc(Cl)cc(Cl)c4oc3=O)[nH]c2cc1C	4.7*
SMILES	Dicer processing
O=C(COc1ccc(Cl)cc1)Nc1c[nH]c(=O)[nH]c1=O	4.1*
Cc1ccc(C(=O)NNc2ncnc3scc(C)c23)cc1	2.2
N#Cc1cn(-c2ccccc2Cl)c(=O)[nH]c1=O	-0.6
O=C1C(=O)N(Cc2cccnc2)C(c2cccnc2)/C1=C(\O)c1ccc(Cl)cc1 (configuration not stated)	-0.03
O=C(O)c1cc2ccccc2c(-c2c(O)c(C(=O)O)cc3ccccc23)c1O	4.1*
COCOc1ccc(C(=O)O)cc1OC	-0.83
CCc1c(O)nc(SCCN(CC)CC)n(-c2ccccc2)c1=O	0.82
Cc1ccc(-n2cnc3c(sc4nc(N5CCOCC5)c5c(c43)CC(C)(C)OC5)c2=O)cc1	0.71
CC(C)c1ccc(OCc2nc(-c3ccccn3)no2)cc1	0.26
CCOc1ccccc1C(c1c(C)[nH][nH]c1=O)c1c(C)[nH][nH]c1=O	-6.8
CC1=C(C(=O)OCc2ccccc2)C(c2cccc(O)c2)C2=C(CC(c3ccccc3)CC2=O)N1 (configuration not stated)	3*
Cc1cccn2cc(-c3cccc(S(=O)(=O)N4CC(C)OC(C)C4)c3)nc12 (configuration not stated)	-0.05
COc1ccc(-c2nnc(SCc3cccc4ccccc34)o2)c(OC)c1	227*
COc1ccc(C2CC(=O)C3=C(C2)NC(C)=C(C(=O)OCC(C)C)C3c2ccc(O)c(OC)c2)cc1 (configuration not stated)	1.7
COc1ccc(C2N(S(=O)(=O)c3ccccc3)CCN2S(=O)(=O)c2ccccc2)cc1	-1.7
Oc1ccc2ccccc2c1CN1CCN(c2ccc(F)cc2)CC1	-3.4
Cc1ccc(S(=O)(=O)NCCCCCC(=O)O)cc1	-0.2
CC(C)(C)n1cnc2cc(NCc3ccco3)ccc21	2.6
Cc1ccc(O)c(C2=NN3C(C2)c2cc(Cl)ccc2OC3c2cccnc2)c1 (configuration not stated)	-0.6
S=C(NCCc1ccccc1)N/N=C/c1ccccc1Cl	1.6
CC(C)(C)NC(=O)NNC(=O)c1sccc1OCc1ncc(C(F)(F)F)cc1Cl	-1.1
Brc1ccc2c(c1)C1CC(c3ccco3)=NN1C(c1ccccc1)O2 (configuration not stated)	5.7*
CC1CC2(CC(C)(c3csc(Nc4ccccc4)n3)OC2=O)C(=O)O1 (configuration not stated)	4.9*
COc1ccc(C2SCCN2S(=O)(=O)c2ccc(C)cc2)cc1 (configuration not stated)	-1.4
CCCn1c(N2CCCCC2)nc2c1c(=O)[nH]c(=O)n2C	0.93
SMILES	Dicer processing
O=c1sn(-c2ccc([N+](=O)[O-])cc2Cl)c(=O)n1C1Cc2ccccc2C1	0.34
CCCN(CCC)C(=O)C1Sc2nnc(-c3ccccc3)n2NC1c1ccccc1 (configuration not stated)	-0.05
Cc1ccc(-c2cnc(NCc3ccc(Cl)cc3)n2C)cc1	3.2*
Cc1ccc(C(=O)CSc2n[nH]c(-c3ccco3)n2)c(C)c1	-0.59
O=C(N/N=C\c1c(Cl)cccc1Cl)c1nc(CS(=O)(=O)c2ccc(Cl)cc2)no1	-0.22
O=C1c2cccc3c(Br)ccc(c23)C(=O)N1Cc1ccccc1	1.5
CCOc1ccc(C(=O)CC2(O)C(=O)Nc3ccccc32)cc1 (configuration not stated)	3.4*
COc1ccc(Cl)cc1NC(=O)Nc1nnc(C2CC2)s1	-0.31
Cn1nc(CC(=O)Nc2nnc(SCCC(=O)Nc3ccccc3)s2)c2ccccc2c1=O	-0.28
CC1=C(C(=O)OC2CCCC2)C(c2cccc3ccccc23)C2=C(CCCC2=O)N1 (configuration not stated)	-0.67
CC1(C)NC(=O)N(CC(O)CN(c2ccccc2)S(=O)(=O)c2ccccc2)C1=O (configuration not stated)	2.2
O=C1CC(c2ccccc2)CC(=O)N1c1ccc(N2CCOCC2)cc1	-0.18
CC(=O)/C=C1/N(C)c2ccccc2C1(C)C	-0.51
COC(=O)c1ccc(S(=O)(=O)N2CCCN(c3cccc(C(F)(F)F)n3)CC2)n1C	2.9
Cn1c(=S)[nH]c2cc(C(F)(F)F)ccc21	0.41
O=C(O)CCc1c[nH]c2ccccc12	-2.2
Brc1ccc(OCc2nn3c(Cc4ccccc4)nnc3s2)cc1	1.2
